The record followed here is PubChem BioAssay AID493169 (National Center for Advancing Translational Sciences (NCATS), 2011).

Results filed as inconclusive are left out. Values without a mark were called inactive. Active and inactive are the calls of the source. Calls come from the whole dose curve; as a rule, active = well fitted inhibition curve with a large enough effect; inconclusive = small, poorly fitted or top-dose-only effect; inactive = flat fitted curve, though single readings scatter.
% is set by controls: 0 for no effect and ±100 for the full control effect; potency is the fitted concentration of half-maximal effect.

This assay in a line: CHOP2 Reporter Counterscreen Assay for Inhibitors of Ubiquitin-specific Protease USP2a.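 Note: activated enterokinase alone at 50 pM in a cell-free format rather than USP2a or CHOP2; nearly all actives have a fitted effect of over 55% in size.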 To be noted: purified enterokinase, fluorogenic substrate, 485/531 nm; series mostly up to 38.3 µM; activity change, negative = inhibition: at the top concentration. The text has this: NIH Molecular Libraries Probe Centers Network [MLPCN] NIH Chemical Genomics Center [NCGC] MLPCN Grant: XO1-MH079852-01 PI Name: Nicholson, Ben. Progenra Inc, Malvern, PA NCGC Assay Overview: Homeostasis of cellular proteins is maintained through a combination of synthesis and degradation. The pathway that accounts for the majority of protein degradation is the ubiquitin-proteasomal pathway. Ubiquitin (Ub) is highly conserved in all cells and the generation of a multi-Ub chain typically targets proteins for degradation by the proteasome. However, ubiquitination is highly reversible and dynamic. Deubiquitination, the reverse process, is catalyzed through the action of enzymes referred to as isopeptidases or deubiquitinating enzymes (DUBs). This group of enzymes is collectively responsible for maintaining adequate pools of free ubiquitin and regulating the ubiquitination status of cellular proteins. The class of DUBs referred to as the ubiquitin-specific proteases (USP) family functions endoproteolytically to cleave Ub chains from a wide range of protein substrates. USP2a deubiquitinates fatty acid synthase (FASN) which has recently been identified as an emerging oncology target. To identify inhibitors of USP2a a cell-free assay was employed. This assay is a counterscreen against the reporter enzyme used to measure USP2a activity in the primary qHTS assay. The reporter enzyme is a protease (enterokinase, EK; EC 3.4.21.9), which is activated when a Ub sequence is cleaved by USP2a. The counterscreen assay is performed in the same buffer and conditions as the primary USP2a coupled assay but uses fully activated EK alone. The assay gives a fluorescent read-out at excitation/emission wavelengths of 485/531. The assay was provided by Progenra, Inc. and has been licensed for sale by LifeSensors, Inc.
NCGC Assay Protocol: The assay buffer, prepared fresh at the day of the assay, contains 20mM Tris-HCl pH 8.0, 2mM CaCl2, 2mM beta-Mercaptoethanol, 0.05% CHAPS. 3uL of 100 pM EK (50 pM final) was dispensed into a medium-binding black solid Kalypsys 1,536 well plate using the Kalypsys dispenser. The assay plate was then pinned with 23nL compounds in DMSO with the Kalypsys pintool in columns 5-48 (0.3% final DMSO concentration). The negative control was buffer/DMSO only in column 3. The assay plate is incubated at RT for 30min. Subsequently, 3uL of reporter substrate (25nM final) were dispensed into the plate using the Kalypsys dispenser. Plates were read after 10 min at RT on a ViewLux (Perkin Elmer) plate reader using the following wavelengths: Ex 485nm /Em 531nm. Data were normalized to the AC100 inhibition (buffer alone). Concentration-response curves were fitted to the normalized data and the concentration-response curves were then classified based on curve quality (r2), response magnitude and degree of measured activity. The time zero reading was used to flag fluorescence artifacts.
Regarding `O=C1NC(=O)[C@]2(Cc3ccccc3N3CCN(c4ccccc4)CC32)C(=O)N1Cc1ccccc1` (some centres undefined), the Potency is 10 µM (active). For the compound `O=c1[nH]c(=S)n(Cc2ccco2)c(O)c1C=NCc1cccs1`, the Potency was 8.91 µM (active). As for `OC(c1ccncc1)(c1ccc(F)cc1)c1ccc(F)cc1`, the “activity change, negative = inhibition” value is -2.73%.

On to `CC(C)N1C(=O)/C(=C/C=C/c2ccco2)C(=O)N(Cc2ccco2)C1=O`, for which the Potency was 7.94 µM (active). On to `FC(F)(F)c1ccc2c(c1)N(CCCN1CCN(CCCl)CC1)c1ccccc1S2`, for which the “activity change, negative = inhibition” value is -12.5%.

As for `O=C(COc1ccc(S(=O)(=O)N2CCOCC2)cc1)N1CCN(Cc2ccc3c(c2)OCO3)CC1`, the “activity change, negative = inhibition” value was -1.96%. Consider `Clc1ccc(C(c2ccc(Cl)cc2)n2cc[n+](CC(OCc3ccc(Cl)cc3Cl)c3ccc(Cl)cc3Cl)c2)cc1` (centres undefined), for which the Potency was 3.16 µM (active). `Cc1nn(Cc2ccc(Cl)cc2Cl)c(Cl)c1C(=O)Nc1ccc(OC(F)F)cc1`: the “activity change, negative = inhibition” value was -1.08%. Regarding `O=C1NC(=S)N(c2ccccc2)C(=O)/C1=C/c1ccco1`, the Potency is 3.55 µM (active). For `O=C1NC(=O)N(Cc2ccco2)C(=O)/C1=C/C=C/c1ccco1`, the Potency was 8.91 µM (active). Consider `NC(N)=N/N=C/c1ccc(N(c2ccccc2)c2ccccc2)cc1`, for which the Potency was 8.91 µM (active). For the compound `O=C(O)c1cccc2c1NC(C(=O)O)C1CC(Sc3ccccc3[N+](=O)[O-])C(Cl)C21` (centres undefined), the Potency is 10 µM (active). Regarding `COc1ccc(S(=O)(=O)Cc2ccc(C(=O)N3CCC4(CC3)OCCO4)o2)cc1`, the “activity change, negative = inhibition” value is 5.17%. Still for that read-out and setting: the figure for `CC(=Nc1ccc2c(c1)CCC2)c1c(O)n(C)c(=O)n(C)c1=O` is -0.941%; for `O=C1CC(=O)N(Cc2ccccc2)C(=O)N1CCCCCCN1C(=O)CC(=O)N(Cc2ccccc2)C1=O` it is -11%. On to `CCCC1=C(C(=O)OCC)C2(C(=O)Nc3ccc(C)cc32)C(C#N)=C(N)O1` (centres undefined), for which the “activity change, negative = inhibition” value is 7.12%. In the case of `O=c1[nH]c(=O)n(Cc2ccc(F)cc2)c(O)c1C=NCCCn1ccnc1`, the “activity change, negative = inhibition” value is 0.404%. For `COc1ccc(NC(=O)c2c(C)nn(Cc3ccccc3Cl)c2Cl)cc1Cl`, the “activity change, negative = inhibition” value was 4.72%.

Take `Nc1ccc(S(=O)(=O)N2CCCCC2c2cccnc2)cc1` (centres undefined): the “activity change, negative = inhibition” value was 2.79%.
